{"source": "PubChem BioAssay (NCATS)", "note": "Inconclusive results are not listed. Activity calls are given as the source filed them. Calls follow the shape of the full dose curve. Positions of bridges follow the written chain, without caps; N, C: chain ends. Non-standard residues stand in square brackets, D forms with d. Residues, ends and D or L forms follow the SMILES beside them. Groups on a side chain read outwards from the residue. *: point of attachment. Phg(4-OMe) = COc1ccc([C@H](N)C(=O)O)cc1; d(aIle) = CC[C@H](C)[C@@H](N)C(=O)O; d(aThr) = C[C@@H](O)[C@@H](N)C(=O)O; NMeF = CN[C@@H](Cc1ccccc1)C(=O)O; Isobutyryl = CC(C)C(=O)*", "data": [{"experiment": "qHTS for inhibitors of Rabies Virus screened against the NCATS CANVASS Library (AID 1347402); also: 0% is about no effect", "settings": "Rabies virus infection cell assay; series mostly up to 45.9 µM", "values": [{"smiles": "C=C(C)[C@@H]1CC[C@]2(C)CC[C@]3(C)[C@H](CC[C@@H]4[C@@]5(C)CC[C@H](O)C(C)(C)[C@@H]5CC[C@]43C)[C@@H]12", "outcome": "inactive"}, {"smiles": "CO[C@H]1/C=C/CC[C@@H](S[C@@H]2O[C@H](CO)[C@@H](O)[C@H](O)[C@H]2O)CC(=O)O[C@@H](/C(C)=C/[C@H](C)C(=O)CCCC2CC(=O)NC(=O)C2)[C@@H](C)[C@@H]1O", "activity change, negative = inhibition": "-23.8% [at 0.021 µM] (inactive)"}, {"smiles": "CC[C@H](C)[C@H]1NC(=O)[C@@H](NC(=O)C(C)C)[C@@H](C)OC(=O)[C@H](COC(=O)CNC(C)=O)NC(=O)[C@@H]([C@@H](C)O)NC(=O)[C@H](Cc2ccccc2)N(C)C(=O)[C@H](c2ccc(OC)cc2)NC1=O", "note": "(Isobutyryl-T[d(aIle)][Phg(4-OMe)][NMeF][d(aThr)]S([Gly-Ac]); ester 1-C)", "outcome": "inactive"}, {"smiles": "C[C@@H]1O[C@@H](Oc2c(-c3ccc(O)cc3)oc3cc(O)cc(O)c3c2=O)[C@H](O)[C@H](O)[C@H]1O", "outcome": "inactive"}, {"smiles": "CC1=C(C)C(=O)OC(C(C)C2(O)CCC3C4C5OC5C5(O)CC=CC(=O)C5(C)C4CCC32C)C1", "note": "(centres undefined)", "outcome": "inactive"}, {"smiles": "COc1cc(/C=C2/C(=O)N(c3ccc(O)cc3C(=O)O)[C@H](c3ccc(O)c(OC)c3)C2C(=O)Nc2ccc(O)cc2C(=O)O)ccc1O", "note": "(some centres undefined)", "outcome": "inactive"}, {"smiles": "[C-]#[N+][C@@]12C(=O)[C@@H]3[C@@H](O[C@@]4(C(=O)N(C)c5cccc1c54)C3(C)C)C(=O)[C@@]2(C)C=C", "outcome": "inactive"}, {"smiles": "C/C=C/c1cc(OC)c2c(c1)[C@@H](C)[C@H](c1ccc(O)c(OC)c1)O2", "outcome": "inactive"}, {"smiles": "C=C1CCC2C(C)(C(=O)O)CCC(CC/C(C)=C/C(=O)NC(CCC(N)=O)C(=O)O)[C@@]2(C)C1", "note": "(some centres undefined)", "outcome": "inactive"}]}]}
